Laboratory results published in ChEMBL document CHEMBL2218924, “A broad activity screen in support of a chemogenomic map for kinase signalling research and drug discovery” (Biochem J, 2013).

Tests used:
[1] = biological target: Vascular endothelial growth factor receptor 3 (Homo sapiens) (UniProt P35916); settings: at 10 µM
[2] = biological target: Macrophage colony-stimulating factor 1 receptor (Homo sapiens) (UniProt P07333); settings: at 1 µM
[3] = biological target: Macrophage colony-stimulating factor 1 receptor (Homo sapiens) (UniProt P07333); settings: at 10 µM
[4] = biological target: Tyrosine-protein kinase Fyn (Homo sapiens) (UniProt P06241); settings: at 1 µM
[5] = biological target: Tyrosine-protein kinase Fyn (Homo sapiens) (UniProt P06241); settings: at 10 µM
[6] = biological target: T1, Mitogen-activated protein kinase kinase kinase kinase 2 (Homo sapiens) (UniProt Q12851); settings: at 1 µM
T1 sequence (whole entry): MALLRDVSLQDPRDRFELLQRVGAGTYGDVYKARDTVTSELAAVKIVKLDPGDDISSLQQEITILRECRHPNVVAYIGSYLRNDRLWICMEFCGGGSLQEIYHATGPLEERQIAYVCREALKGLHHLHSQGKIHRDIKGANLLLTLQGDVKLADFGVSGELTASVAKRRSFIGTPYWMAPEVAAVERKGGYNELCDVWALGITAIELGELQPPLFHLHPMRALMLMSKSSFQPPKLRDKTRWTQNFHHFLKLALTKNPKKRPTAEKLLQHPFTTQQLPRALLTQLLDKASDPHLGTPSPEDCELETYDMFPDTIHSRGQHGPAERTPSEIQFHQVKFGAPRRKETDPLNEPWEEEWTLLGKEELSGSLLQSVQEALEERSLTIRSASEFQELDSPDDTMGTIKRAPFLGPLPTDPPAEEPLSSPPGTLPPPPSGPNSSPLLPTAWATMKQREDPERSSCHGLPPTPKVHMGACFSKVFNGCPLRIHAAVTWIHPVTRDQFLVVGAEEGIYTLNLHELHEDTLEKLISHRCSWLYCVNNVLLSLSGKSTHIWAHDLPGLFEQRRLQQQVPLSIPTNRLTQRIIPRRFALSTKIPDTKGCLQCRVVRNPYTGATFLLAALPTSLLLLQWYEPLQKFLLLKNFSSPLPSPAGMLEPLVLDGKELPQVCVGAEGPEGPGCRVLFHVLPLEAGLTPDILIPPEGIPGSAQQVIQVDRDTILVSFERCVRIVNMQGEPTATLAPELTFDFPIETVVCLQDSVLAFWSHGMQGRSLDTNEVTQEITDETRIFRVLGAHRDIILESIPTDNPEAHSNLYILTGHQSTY

[7] = biological target: T1, Mitogen-activated protein kinase kinase kinase kinase 2 (Homo sapiens); settings: at 10 µM
[8] = biological target: G protein-coupled receptor kinase 5 (Homo sapiens) (UniProt P34947); settings: at 1 µM
[9] = biological target: G protein-coupled receptor kinase 5 (Homo sapiens) (UniProt P34947); settings: at 10 µM
[10] = biological target: G protein-coupled receptor kinase 6 (Homo sapiens) (UniProt P43250); settings: at 1 µM
[11] = biological target: G protein-coupled receptor kinase 6 (Homo sapiens) (UniProt P43250); settings: at 10 µM
[12] = biological target: T2, Rhodopsin kinase GRK7 (Homo sapiens) (UniProt Q8WTQ7); settings: at 1 µM
T2 sequence (whole entry): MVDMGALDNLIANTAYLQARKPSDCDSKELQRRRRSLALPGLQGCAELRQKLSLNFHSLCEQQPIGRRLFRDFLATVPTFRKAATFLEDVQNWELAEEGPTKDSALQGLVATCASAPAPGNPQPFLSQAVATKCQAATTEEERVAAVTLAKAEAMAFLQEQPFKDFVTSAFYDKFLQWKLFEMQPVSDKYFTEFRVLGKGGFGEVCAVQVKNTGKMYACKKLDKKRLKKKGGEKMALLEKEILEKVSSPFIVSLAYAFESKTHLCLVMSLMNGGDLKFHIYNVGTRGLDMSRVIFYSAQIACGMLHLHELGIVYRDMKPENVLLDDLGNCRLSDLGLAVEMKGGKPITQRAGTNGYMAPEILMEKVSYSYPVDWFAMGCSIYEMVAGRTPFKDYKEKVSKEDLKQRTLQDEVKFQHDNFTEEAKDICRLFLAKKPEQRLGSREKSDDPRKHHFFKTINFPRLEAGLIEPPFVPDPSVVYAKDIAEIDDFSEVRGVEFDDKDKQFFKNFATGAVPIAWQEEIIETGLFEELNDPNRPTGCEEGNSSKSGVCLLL

[13] = biological target: T2, Rhodopsin kinase GRK7 (Homo sapiens); settings: at 10 µM
[14] = biological target: Glycogen synthase kinase-3 alpha (Homo sapiens) (UniProt P49840); settings: at 1 µM
[15] = biological target: Glycogen synthase kinase-3 alpha (Homo sapiens) (UniProt P49840); settings: at 10 µM
[16] = biological target: Glycogen synthase kinase-3 beta (Homo sapiens) (UniProt P49841); settings: at 1 µM
[17] = biological target: Glycogen synthase kinase-3 beta (Homo sapiens) (UniProt P49841); settings: at 10 µM
[18] = biological target: Homeodomain-interacting protein kinase 1 (Homo sapiens) (UniProt Q86Z02); settings: at 1 µM
[19] = biological target: Homeodomain-interacting protein kinase 1 (Homo sapiens) (UniProt Q86Z02); settings: at 10 µM
[20] = biological target: Homeodomain-interacting protein kinase 2 (Homo sapiens) (UniProt Q9H2X6); settings: at 1 µM
Homeodomain-interacting protein kinase 2 (Homo sapiens), sequence (Q9H2X6 whole entry, looked up): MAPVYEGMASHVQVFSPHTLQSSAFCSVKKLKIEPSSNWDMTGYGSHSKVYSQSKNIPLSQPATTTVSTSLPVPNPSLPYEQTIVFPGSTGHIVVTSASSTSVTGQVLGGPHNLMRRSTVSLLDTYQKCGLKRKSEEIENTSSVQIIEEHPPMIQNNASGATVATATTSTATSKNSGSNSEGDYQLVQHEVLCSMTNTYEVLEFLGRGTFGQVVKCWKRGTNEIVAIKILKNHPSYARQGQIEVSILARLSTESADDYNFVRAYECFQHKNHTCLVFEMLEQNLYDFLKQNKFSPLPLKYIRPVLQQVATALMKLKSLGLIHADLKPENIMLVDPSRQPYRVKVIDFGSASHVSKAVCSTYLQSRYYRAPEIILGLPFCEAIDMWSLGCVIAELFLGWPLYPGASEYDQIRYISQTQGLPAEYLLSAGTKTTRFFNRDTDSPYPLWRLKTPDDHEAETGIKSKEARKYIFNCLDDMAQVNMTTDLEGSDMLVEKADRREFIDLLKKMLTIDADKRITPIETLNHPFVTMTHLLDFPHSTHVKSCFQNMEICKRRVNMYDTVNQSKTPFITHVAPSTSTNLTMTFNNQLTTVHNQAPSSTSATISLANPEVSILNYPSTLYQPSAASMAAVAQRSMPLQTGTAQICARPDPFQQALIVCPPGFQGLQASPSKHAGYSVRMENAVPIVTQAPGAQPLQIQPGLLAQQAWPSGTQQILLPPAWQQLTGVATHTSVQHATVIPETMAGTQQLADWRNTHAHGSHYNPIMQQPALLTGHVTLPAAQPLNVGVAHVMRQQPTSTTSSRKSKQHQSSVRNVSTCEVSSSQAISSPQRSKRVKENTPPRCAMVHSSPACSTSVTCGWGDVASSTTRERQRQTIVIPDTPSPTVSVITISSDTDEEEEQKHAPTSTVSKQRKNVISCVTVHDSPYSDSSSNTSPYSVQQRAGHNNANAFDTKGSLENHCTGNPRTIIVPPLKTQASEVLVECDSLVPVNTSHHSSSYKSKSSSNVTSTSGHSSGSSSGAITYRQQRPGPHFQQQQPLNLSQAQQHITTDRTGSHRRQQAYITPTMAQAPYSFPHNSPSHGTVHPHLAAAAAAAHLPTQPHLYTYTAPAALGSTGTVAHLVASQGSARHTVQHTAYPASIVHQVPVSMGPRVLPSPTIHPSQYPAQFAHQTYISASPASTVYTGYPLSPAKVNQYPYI

Vascular endothelial growth factor receptor 3 (Homo sapiens), sequence (P35916 whole entry): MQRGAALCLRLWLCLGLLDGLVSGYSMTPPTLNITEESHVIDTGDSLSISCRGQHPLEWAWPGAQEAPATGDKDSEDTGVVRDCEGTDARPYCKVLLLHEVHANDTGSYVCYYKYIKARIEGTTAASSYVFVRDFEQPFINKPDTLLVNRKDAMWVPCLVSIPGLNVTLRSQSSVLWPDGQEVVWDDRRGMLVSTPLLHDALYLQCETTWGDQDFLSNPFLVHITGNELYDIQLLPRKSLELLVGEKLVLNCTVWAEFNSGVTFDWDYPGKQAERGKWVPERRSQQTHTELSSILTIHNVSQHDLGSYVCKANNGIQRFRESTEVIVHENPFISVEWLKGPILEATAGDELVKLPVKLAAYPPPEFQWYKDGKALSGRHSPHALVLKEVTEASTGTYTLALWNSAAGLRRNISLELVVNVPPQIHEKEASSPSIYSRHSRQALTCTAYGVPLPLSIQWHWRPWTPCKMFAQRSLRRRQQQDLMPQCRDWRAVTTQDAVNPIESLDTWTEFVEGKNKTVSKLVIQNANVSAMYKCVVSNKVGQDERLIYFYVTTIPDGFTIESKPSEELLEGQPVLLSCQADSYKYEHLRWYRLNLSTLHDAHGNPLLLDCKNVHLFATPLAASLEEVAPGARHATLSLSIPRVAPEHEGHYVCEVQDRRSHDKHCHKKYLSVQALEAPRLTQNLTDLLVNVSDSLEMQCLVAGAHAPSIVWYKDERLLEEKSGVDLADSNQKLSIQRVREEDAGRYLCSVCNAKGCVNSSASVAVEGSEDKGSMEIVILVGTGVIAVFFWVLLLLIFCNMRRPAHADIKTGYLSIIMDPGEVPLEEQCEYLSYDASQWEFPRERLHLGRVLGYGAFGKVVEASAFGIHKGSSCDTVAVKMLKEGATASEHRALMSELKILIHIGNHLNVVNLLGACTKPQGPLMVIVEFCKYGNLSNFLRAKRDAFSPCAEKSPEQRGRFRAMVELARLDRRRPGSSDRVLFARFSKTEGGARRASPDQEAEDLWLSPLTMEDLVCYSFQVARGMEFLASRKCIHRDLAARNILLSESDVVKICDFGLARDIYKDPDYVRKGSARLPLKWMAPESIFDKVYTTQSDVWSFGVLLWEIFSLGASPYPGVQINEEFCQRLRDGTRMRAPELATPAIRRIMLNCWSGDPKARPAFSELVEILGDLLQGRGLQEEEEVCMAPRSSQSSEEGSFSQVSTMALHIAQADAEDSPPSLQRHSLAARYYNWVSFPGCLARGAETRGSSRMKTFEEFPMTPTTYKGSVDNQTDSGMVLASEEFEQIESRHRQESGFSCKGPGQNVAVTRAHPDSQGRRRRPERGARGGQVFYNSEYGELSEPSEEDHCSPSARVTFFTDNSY
G protein-coupled receptor kinase 6 (Homo sapiens), sequence (P43250 whole entry, looked up): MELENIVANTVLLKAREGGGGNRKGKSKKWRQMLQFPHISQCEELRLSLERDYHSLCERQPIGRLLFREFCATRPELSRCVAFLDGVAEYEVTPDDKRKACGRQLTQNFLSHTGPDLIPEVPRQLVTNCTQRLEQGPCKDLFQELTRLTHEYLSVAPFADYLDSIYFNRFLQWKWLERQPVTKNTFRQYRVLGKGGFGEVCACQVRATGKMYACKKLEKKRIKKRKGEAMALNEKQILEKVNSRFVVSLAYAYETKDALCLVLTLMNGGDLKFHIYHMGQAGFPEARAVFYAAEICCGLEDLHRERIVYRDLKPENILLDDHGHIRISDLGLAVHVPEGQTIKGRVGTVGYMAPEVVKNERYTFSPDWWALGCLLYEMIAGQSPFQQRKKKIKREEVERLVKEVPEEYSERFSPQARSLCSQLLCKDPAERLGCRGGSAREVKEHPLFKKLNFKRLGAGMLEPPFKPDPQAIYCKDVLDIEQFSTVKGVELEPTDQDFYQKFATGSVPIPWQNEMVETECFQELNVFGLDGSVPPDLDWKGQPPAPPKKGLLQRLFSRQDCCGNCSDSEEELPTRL
Macrophage colony-stimulating factor 1 receptor (Homo sapiens), sequence (P07333 whole entry): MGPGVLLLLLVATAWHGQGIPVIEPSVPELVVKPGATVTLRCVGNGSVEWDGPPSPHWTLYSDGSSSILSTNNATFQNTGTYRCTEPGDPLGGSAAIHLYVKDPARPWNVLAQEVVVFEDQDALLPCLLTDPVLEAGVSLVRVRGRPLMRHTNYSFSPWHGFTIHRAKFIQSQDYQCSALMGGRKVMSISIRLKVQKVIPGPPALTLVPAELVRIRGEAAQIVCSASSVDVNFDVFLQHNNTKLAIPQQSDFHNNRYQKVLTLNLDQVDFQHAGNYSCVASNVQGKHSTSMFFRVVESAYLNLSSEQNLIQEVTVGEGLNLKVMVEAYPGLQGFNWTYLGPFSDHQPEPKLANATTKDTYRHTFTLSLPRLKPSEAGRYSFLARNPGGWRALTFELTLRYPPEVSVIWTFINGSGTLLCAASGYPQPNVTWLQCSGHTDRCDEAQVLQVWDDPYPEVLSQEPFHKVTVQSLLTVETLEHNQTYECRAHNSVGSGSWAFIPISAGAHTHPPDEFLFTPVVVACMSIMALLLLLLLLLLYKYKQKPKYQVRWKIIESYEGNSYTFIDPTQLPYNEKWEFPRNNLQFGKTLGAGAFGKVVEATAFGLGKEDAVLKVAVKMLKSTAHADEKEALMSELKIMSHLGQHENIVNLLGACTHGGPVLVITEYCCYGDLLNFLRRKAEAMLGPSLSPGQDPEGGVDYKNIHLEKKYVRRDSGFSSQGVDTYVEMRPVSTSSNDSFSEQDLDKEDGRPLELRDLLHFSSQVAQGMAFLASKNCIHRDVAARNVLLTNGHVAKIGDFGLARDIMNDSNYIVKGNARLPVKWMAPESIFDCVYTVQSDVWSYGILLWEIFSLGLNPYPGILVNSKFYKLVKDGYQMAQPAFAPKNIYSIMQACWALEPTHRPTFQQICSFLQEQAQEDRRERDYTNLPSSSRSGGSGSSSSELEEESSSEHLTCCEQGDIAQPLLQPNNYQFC
Glycogen synthase kinase-3 beta (Homo sapiens), sequence (P49841 whole entry, looked up): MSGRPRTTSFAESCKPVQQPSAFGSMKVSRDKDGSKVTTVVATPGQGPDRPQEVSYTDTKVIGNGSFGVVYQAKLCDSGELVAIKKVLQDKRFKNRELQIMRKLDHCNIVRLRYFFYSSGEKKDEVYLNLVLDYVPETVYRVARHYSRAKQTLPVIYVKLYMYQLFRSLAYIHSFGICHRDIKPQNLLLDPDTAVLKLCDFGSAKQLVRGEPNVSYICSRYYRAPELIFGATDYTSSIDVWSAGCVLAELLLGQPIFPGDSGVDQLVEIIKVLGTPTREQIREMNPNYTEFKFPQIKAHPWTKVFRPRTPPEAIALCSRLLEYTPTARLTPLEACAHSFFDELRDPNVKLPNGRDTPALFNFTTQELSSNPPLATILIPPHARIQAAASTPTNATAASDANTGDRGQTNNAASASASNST
Glycogen synthase kinase-3 alpha (Homo sapiens), sequence (P49840 2-483 limits assumed): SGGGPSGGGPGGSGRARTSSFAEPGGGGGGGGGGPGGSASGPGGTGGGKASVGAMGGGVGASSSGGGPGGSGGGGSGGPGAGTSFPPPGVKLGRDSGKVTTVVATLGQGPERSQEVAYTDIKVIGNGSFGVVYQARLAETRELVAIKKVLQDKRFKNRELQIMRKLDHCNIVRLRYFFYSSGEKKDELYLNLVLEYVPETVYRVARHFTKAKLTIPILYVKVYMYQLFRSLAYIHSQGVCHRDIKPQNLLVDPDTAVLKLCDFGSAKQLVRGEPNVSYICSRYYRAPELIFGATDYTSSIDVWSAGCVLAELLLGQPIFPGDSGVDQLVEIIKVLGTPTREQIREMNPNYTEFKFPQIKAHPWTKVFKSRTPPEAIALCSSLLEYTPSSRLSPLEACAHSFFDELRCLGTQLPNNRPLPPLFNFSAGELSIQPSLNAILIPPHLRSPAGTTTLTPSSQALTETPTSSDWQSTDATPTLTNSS

COc1cc(OC)c(/C=C2\C(=O)Nc3ccccc32)c(OC)c1
residual activity [1]: 74% | residual activity [2]: 87% | residual activity [3]: 69% | residual activity [4]: 70% | residual activity [5]: 68% | residual activity [6]: 95% | residual activity [7]: 86% | residual activity [8]: 101% | residual activity [9]: 99% | residual activity [10]: 89% | residual activity [11]: 91% | residual activity [12]: 95% | residual activity [13]: 84% | residual activity [14]: 105% | residual activity [15]: 95% | residual activity [16]: 132% | residual activity [17]: 106% | residual activity [18]: 102% | residual activity [19]: 98% | residual activity [20]: 104%

O=C1c2ccccc2-c2nc3nnnn3nc21
residual activity [1]: 70% | residual activity [8]: 107% | residual activity [9]: 77% | residual activity [14]: 101% | residual activity [15]: 120% | residual activity [16]: 115% | residual activity [17]: 101%

N/C(=N\[N+](=O)[O-])N/N=C\c1ccc(-c2cccc([N+](=O)[O-])c2)o1
residual activity [1]: 42% | residual activity [2]: 67% | residual activity [3]: 65% | residual activity [4]: 77% | residual activity [5]: 83% | residual activity [7]: 87% | residual activity [10]: 97% | residual activity [11]: 94% | residual activity [12]: 100% | residual activity [13]: 91% | residual activity [14]: 99% | residual activity [15]: 78% | residual activity [17]: 97% | residual activity [18]: 99% | residual activity [19]: 100% | residual activity [20]: 82%

COc1cc2ncnc(Nc3cccc(Cl)c3)c2cc1OC
residual activity [8]: 108%

c1cc(-c2cnn3cc(-c4ccc(OCCN5CCCCC5)cc4)cnc23)ccn1
residual activity [1]: 0% | residual activity [2]: 3% | residual activity [3]: 1% | residual activity [4]: 11% | residual activity [5]: 1% | residual activity [6]: 10% | residual activity [7]: 1% | residual activity [10]: 101% | residual activity [14]: 100% | residual activity [15]: 76% | residual activity [18]: 85% | residual activity [19]: 34% | residual activity [20]: 62%

Cn1c2ccccc2c2c3c(c4c5ccccc5n(CCC#N)c4c21)CNC3=O
residual activity [8]: 69%

O=C1NC(=O)C(c2cn(CCCO)c3ncccc23)=C1c1cnccn1
residual activity [8]: 100%

CC(C)(C)n1nc(Cc2cccc3ccccc23)c2c(N)ncnc21
residual activity [8]: 108%

CC(C)(C)c1cc(C=C(C#N)C#N)cc(Br)c1O
residual activity [1]: 83% | residual activity [2]: 97% | residual activity [3]: 76% | residual activity [5]: 15% | residual activity [6]: 113% | residual activity [8]: 120% | residual activity [9]: 100% | residual activity [10]: 106% | residual activity [11]: 104% | residual activity [12]: 113% | residual activity [13]: 102% | residual activity [14]: 117% | residual activity [15]: 74% | residual activity [16]: 106% | residual activity [17]: 96% | residual activity [18]: 107% | residual activity [19]: 104% | residual activity [20]: 101%
